{"source": "ChEMBL document CHEMBL1201862", "about": "“PubChem BioAssay data set” (2004)", "note": "The whole screen tested about 400,000 compounds, of which about 2,100 (0.53%) were called active. Inconclusive results (about 14%) are left out. No rule for the calls is given here. The list comes from a sample in which actives are over-represented; it also holds similar structures and randomly drawn compounds."}
{"target": "Ataxin-2 (Homo sapiens) (UniProt Q99700)", "sequence (Q99700 whole entry)": "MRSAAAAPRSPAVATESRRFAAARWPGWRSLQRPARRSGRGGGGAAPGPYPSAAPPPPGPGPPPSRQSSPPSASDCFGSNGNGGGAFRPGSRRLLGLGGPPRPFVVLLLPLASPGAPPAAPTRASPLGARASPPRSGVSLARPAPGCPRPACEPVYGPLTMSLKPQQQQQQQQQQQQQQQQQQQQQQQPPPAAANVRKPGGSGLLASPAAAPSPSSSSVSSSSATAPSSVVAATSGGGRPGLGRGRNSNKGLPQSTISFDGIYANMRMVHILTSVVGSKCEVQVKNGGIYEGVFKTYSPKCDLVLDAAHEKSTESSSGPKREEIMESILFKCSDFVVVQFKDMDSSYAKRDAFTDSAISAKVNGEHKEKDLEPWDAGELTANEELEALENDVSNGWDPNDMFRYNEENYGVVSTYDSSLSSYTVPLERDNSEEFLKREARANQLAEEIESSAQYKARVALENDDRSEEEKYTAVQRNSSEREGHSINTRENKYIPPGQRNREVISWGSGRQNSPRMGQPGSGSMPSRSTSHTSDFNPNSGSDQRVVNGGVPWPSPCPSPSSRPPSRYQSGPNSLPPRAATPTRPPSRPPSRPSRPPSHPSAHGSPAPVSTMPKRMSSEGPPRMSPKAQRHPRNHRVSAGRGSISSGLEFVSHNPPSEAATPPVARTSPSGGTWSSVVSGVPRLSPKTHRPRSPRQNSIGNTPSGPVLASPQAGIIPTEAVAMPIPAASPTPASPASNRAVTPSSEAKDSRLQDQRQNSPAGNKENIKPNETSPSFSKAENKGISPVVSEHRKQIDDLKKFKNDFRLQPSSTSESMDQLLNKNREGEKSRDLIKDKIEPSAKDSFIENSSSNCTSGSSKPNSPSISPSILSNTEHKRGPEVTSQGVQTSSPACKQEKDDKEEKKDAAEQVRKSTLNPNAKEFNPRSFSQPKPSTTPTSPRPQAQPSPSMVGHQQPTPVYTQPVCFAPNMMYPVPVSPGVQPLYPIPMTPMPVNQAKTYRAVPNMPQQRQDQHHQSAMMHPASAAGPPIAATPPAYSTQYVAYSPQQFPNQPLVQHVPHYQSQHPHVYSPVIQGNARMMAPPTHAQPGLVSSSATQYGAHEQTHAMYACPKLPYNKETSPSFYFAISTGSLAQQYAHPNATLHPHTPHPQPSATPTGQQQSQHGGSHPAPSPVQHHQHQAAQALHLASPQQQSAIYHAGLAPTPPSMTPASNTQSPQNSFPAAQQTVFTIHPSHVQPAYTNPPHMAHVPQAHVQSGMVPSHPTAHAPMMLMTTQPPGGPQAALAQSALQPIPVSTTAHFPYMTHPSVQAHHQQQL", "assay": "qHTS for Inhibitors of ATXN expression.", "assay_type": "functional"}
{"smiles": "COc1ccc(Cn2cc(C(=O)c3ccc(C)cc3)c(=O)c3cc(OC)c(OC)cc32)cc1", "Potency": "11.2 µM (active)"}
{"smiles": "O=c1cc(CSc2nc(O)c3ccccc3n2)c2ccc(O)cc2o1", "Potency": "inactive"}
{"smiles": "COc1ccc2nc(N3CCCCC3)c(C#N)cc2c1", "Potency": "inactive"}
{"smiles": "O=C(C#Cc1ccccc1)c1cccc([N+](=O)[O-])c1", "Potency": "17.8 µM (active)"}
{"smiles": "O=c1c2ccccc2sn1-c1ccc(Cl)cc1Cl", "Potency": "35.5 µM (active)"}
{"smiles": "CC(C)C[C@@H](COCc1cccc(Cl)c1)N1CCN(C(=O)c2ccc(C(F)(F)F)cc2)CCC1=O", "Potency": "22.4 µM (active)"}
{"smiles": "CN1CCN(c2ccc(Cl)cc2NC(=O)/C=C/c2ccc(F)cc2)CC1", "Potency": "inactive"}
{"smiles": "CCCn1c(=N)c(C(=O)NCc2cccnc2)cc2c(=O)n3cccc(C)c3nc21", "Potency": "inactive"}
{"smiles": "COC(=O)c1cc2nc(-c3ccc(C)cc3)cc(C(F)(F)F)n2n1", "Potency": "inactive"}
{"smiles": "NC(=O)NN=C1CCN2CCCc3cccc1c32", "Potency": "inactive"}
{"smiles": "CC(C)Cc1nc2sc3c(SCC(N)=O)ncnc3c2c2c1CCC2", "Potency": "inactive"}
{"smiles": "CCc1cc(=O)oc2c(CNCc3ccc(OC)cc3OC)c(O)c(Cl)cc12", "Potency": "inactive"}
{"smiles": "Cc1cccc(Cl)c1OCCCn1ccnc1", "Potency": "inactive"}
{"smiles": "CCOc1ccc(Nc2oc(/C=C/c3cccc(OC)c3)nc2C#N)cc1", "Potency": "inactive"}
{"smiles": "O=C(Nc1ccc2nc(-c3ccco3)c(-c3ccco3)nc2c1)NC1CC1", "Potency": "inactive"}
{"smiles": "O=C(NNC(=O)c1ccc(Cl)cc1Cl)c1cnccn1", "Potency": "inactive"}
{"smiles": "Cc1nc2sc(C(=O)c3ccccc3)c(N)c2c(C)c1C", "Potency": "inactive"}
{"smiles": "CCOC(=O)c1cnc2ccc(C)cc2c1N(C)Cc1ccccc1", "Potency": "inactive"}
{"smiles": "COc1cc(OC)cc(C(=O)NCCCCNC(=O)c2cc(OC)cc(OC)c2)c1", "Potency": "inactive"}
{"smiles": "CN(C)c1nc(-c2cccs2)cc(C(F)(F)F)c1C#N", "Potency": "inactive"}
{"smiles": "CCCCCn1c(-c2cccc(C)c2)nc2ccccc21", "Potency": "35.5 µM (active)"}
{"smiles": "CC(C)NC(=O)Nc1ccc2c(c1)C(=O)N([C@H](C)CO)C[C@H](C)[C@@H](CN(C)Cc1ccc(C(F)(F)F)cc1)OCCCC[C@H](C)O2", "Potency": "20 µM (active)"}
{"smiles": "COc1ccc(OC)c(NC(=O)CSc2c3c(nc4ccccc24)CCCC3)c1", "Potency": "39.8 µM (active)"}
{"smiles": "COc1cc(OC)c(OC)cc1C=Cc1ccc2ccccc2n1", "Potency": "inactive"}
{"smiles": "CC(C)C[C@H]1CNC(=S)N1C[C@H]1CCCN1C[C@H](CC(C)C)N1C[C@H](Cc2ccc(O)cc2)N(CC2CCCCC2)C1=S", "Potency": "35.5 µM (active)"}
{"smiles": "COc1cccc(-c2nnc(NC(=O)c3ccc(Cl)s3)o2)c1", "Potency": "25.1 µM (active)"}
{"smiles": "Cc1ccc(S(=O)(=O)N(C)C)cc1-n1c(SCC(=O)N(C)C)nc2ccccc2c1=O", "Potency": "inactive"}
{"smiles": "NC(=O)c1ccc(NC(=O)CNC(c2ccccc2)c2ccccc2)cc1", "Potency": "inactive"}
{"smiles": "O=C1/C(=C/c2cccc(Cl)c2)CSc2sccc21", "Potency": "inactive"}
{"smiles": "CCCCn1c(N)c(N(CCC(C)C)C(=O)c2ccc(-c3ccc([N+](=O)[O-])cc3)o2)c(=O)[nH]c1=O", "Potency": "20 µM (active)"}
{"smiles": "COc1cccc(Cn2c(=O)c3ccccc3n3nc(C)cc23)c1", "Potency": "inactive"}
{"smiles": "CN[C@H]1C[C@H]2c3[nH]c4ccc(-c5cccc(C)c5)cc4c3CCN2C[C@H]1[C@H](C)O", "Potency": "39.8 µM (active)"}
{"smiles": "CC(=O)Nc1ccc(OC(F)(F)Cl)cc1", "Potency": "inactive"}
{"smiles": "Cc1ccc(C)c(OC(=O)c2cccnc2)c1", "Potency": "inactive"}
{"smiles": "COc1ccc(NC(=O)CSc2nnc3n2CCCCC3)cc1S(=O)(=O)N1CCOCC1", "Potency": "inactive"}
{"smiles": "CC(=O)Nc1ccc(NC(=O)/C=C/c2ccc3c(c2)OCO3)cc1", "Potency": "inactive"}
{"smiles": "Oc1ccc(NCc2cccs2)cc1", "Potency": "inactive"}
{"smiles": "Cc1cc(C)c(OCCCCNCc2ccccc2)c(Cl)c1", "Potency": "39.8 µM (active)"}
{"smiles": "Cc1nnsc1C(=O)NNC(=O)Nc1ccccc1", "Potency": "inactive"}
{"smiles": "Cc1nc2ccc(Cl)cn2c1[N+](=O)[O-]", "Potency": "inactive"}
{"smiles": "CC(C)(C)c1ccc(C2=CC(c3ccccc3F)n3ncnc3N2)cc1", "note": "(configuration not stated)", "Potency": "inactive"}
{"smiles": "Cc1cccc(NC(=O)c2sc3nc4c(c(-c5ccco5)c3c2N)CCC4)c1", "Potency": "inactive"}
{"smiles": "COc1ccc(C2CC(c3cccc(Br)c3)=NN2c2ccc(S(N)(=O)=O)cc2)cc1", "note": "(configuration not stated)", "Potency": "inactive"}
{"smiles": "CCCN(CCC)CCCNC(=O)c1cc2c(=O)n(CC)c3ccccc3c2s1", "Potency": "inactive"}
{"smiles": "N#C/C(=C\\c1ccccc1C(=O)O)c1nc2ccccc2[nH]1", "Potency": "inactive"}
{"smiles": "CCCCN(CCCC)CC(O)Cn1c2ccccc2c(=O)c2ccccc21", "note": "(configuration not stated)", "Potency": "inactive"}
{"smiles": "O=c1oc2ccc3ccccc3c2cc1-c1nnc(-c2cccs2)o1", "Potency": "inactive"}
{"smiles": "CCOC(=O)C1CCCN(C(=O)c2sc3nc4n(c(=O)c3c2C)CCC4)C1", "note": "(configuration not stated)", "Potency": "inactive"}
{"smiles": "Cc1nn(C)c(C)c1N1C(=O)c2cccc3c(Br)ccc(c23)C1=O", "Potency": "inactive"}
{"smiles": "Cc1cccc(/C=N/NC(=O)c2cc(Br)ccc2O)n1", "Potency": "inactive"}
{"smiles": "CCCC(=O)NC1=C(Cl)C(=O)c2ccccc2C1=O", "Potency": "inactive"}
{"smiles": "CC(C)(C)C(=O)NC(=S)Nc1ccc(C(F)(F)F)cc1", "Potency": "inactive"}
{"smiles": "CCO/C=C1/C(=O)N(c2ccccc2OC)C(=O)c2ccccc21", "Potency": "inactive"}
{"smiles": "CC(=O)c1ccc2c(c1)c(C#N)c1ccccc1[n+]2[O-]", "Potency": "inactive"}
{"smiles": "CC(C)C[C@H](NC(=O)c1[nH]cnc1C(=O)N[C@@H](C)C(=O)OC(C)(C)C)C(=O)OC(C)(C)C", "Potency": "35.5 µM (active)"}
{"smiles": "Cc1ccc(NS(=O)(=O)c2ccc(C(=O)N3CCN(c4ncccn4)CC3)cc2)cc1", "Potency": "inactive"}
{"smiles": "COc1cccc(NC(=O)Cn2cc(C(=O)C3CCCCC3)c3ccccc32)c1", "Potency": "39.8 µM (active)"}
{"smiles": "O=C(C=Cc1ccccc1)CC(c1ccccc1)N1CCOCC1", "note": "(configuration not stated)", "Potency": "28.2 µM (active)"}
{"smiles": "CCCCCc1c(-c2ccccc2F)ncn1CCc1ccccc1OC", "Potency": "28.2 µM (active)"}
{"smiles": "COc1ccc(OC(C)C(=O)N(C)Cc2nc(-c3ccccc3)no2)cc1", "note": "(configuration not stated)", "Potency": "inactive"}
{"smiles": "COc1ccccc1N1CCN(C(=O)C2CCN(S(=O)(=O)c3ccccc3F)CC2)CC1", "Potency": "inactive"}
{"smiles": "N=c1c(C(=O)NC2CCCC2)cc2c(=O)n3ccccc3nc2n1CC1CCCO1", "note": "(configuration not stated)", "Potency": "inactive"}
{"smiles": "CC(C(=O)NCC1CCCCC1)N(C)CC(=O)Nc1ccc(N2CCOCC2)cc1", "note": "(configuration not stated)", "Potency": "inactive"}
{"smiles": "O=C1CC(c2cccc(Br)c2)C2=C(COC2=O)N1", "note": "(configuration not stated)", "Potency": "inactive"}
{"smiles": "COc1cc(/C=C/c2nc(O)c3ccccc3n2)cc(Cl)c1O", "Potency": "inactive"}
{"smiles": "Cc1ccc(/C=N/N2CCCCC2)o1", "Potency": "inactive"}
{"smiles": "COc1ccc(CC(=O)Nc2sc3c(c2C(=O)Nc2cccc(Cl)c2)CCCCC3)cc1", "Potency": "28.2 µM (active)"}
{"smiles": "CN(Cc1nc(-c2cnccn2)no1)C1CC(C)(C)NC(C)(C)C1", "Potency": "inactive"}
{"smiles": "CC1CC(C)CN(C(=O)CCc2ccccc2)C1", "note": "(configuration not stated)", "Potency": "inactive"}
{"smiles": "COc1ccc(-c2coc3cc4oc(=O)c5ccccc5c4cc23)cc1F", "Potency": "8.91 µM (active)"}
{"smiles": "CCN(CC(=O)NCc1cccs1)C(=O)/C=C/c1ccc(F)cc1", "Potency": "inactive"}
{"smiles": "CN(CCc1ccccc1)C(C(=O)Nc1ccc2c(c1)OCCO2)c1ccnc2ccccc12", "note": "(configuration not stated)", "Potency": "35.5 µM (active)"}
{"smiles": "CCc1nc2c(OCc3ccc(Cl)cc3Cl)cccn2c1N(C)C(C)=O", "Potency": "31.6 µM (active)"}
{"smiles": "COc1ccccc1NS(=O)(=O)c1cccc(NC(=O)Nc2cccc(Cl)c2)c1", "Potency": "44.7 µM (active)"}
{"smiles": "O=C(CCn1nnc2ccccc21)N/N=C\\Cc1ccccc1", "Potency": "inactive"}
{"smiles": "O=C(O)c1ccc(Nc2nc(-c3cc4ccccc4oc3=O)cs2)cc1O", "Potency": "inactive"}
{"smiles": "CCn1cc([N+](=O)[O-])c(C(=O)N2N=C(c3ccc(Cl)c(Cl)c3)CC2c2ccccc2O)n1", "note": "(configuration not stated)", "Potency": "39.8 µM (active)"}
{"smiles": "Cc1ccc(C(=O)COC(=O)CCC(=O)NC2CCCCC2)cc1[N+](=O)[O-]", "Potency": "inactive"}
{"smiles": "COC(=O)Cc1cnc(NC(=O)CSc2nc(O)cc(C(C)C)n2)s1", "Potency": "inactive"}
{"smiles": "CCOC(=O)c1ccc(-c2ccc(/C=N/NC(=O)c3cncc(Br)c3)o2)cc1", "Potency": "inactive"}
{"smiles": "CCCCn1c(OC(=S)N(CC)CC)cc(C)nc1=S", "Potency": "35.5 µM (active)"}
{"smiles": "COC(=O)CCS(=O)(=O)c1nc(-c2ccccc2)cc(C(F)(F)F)n1", "Potency": "39.8 µM (active)"}
{"smiles": "CC(=O)/N=c1\\c(C#N)cc2c(=O)n3cccc(C)c3nc2n1Cc1ccco1", "Potency": "inactive"}
{"smiles": "CC(/C=C/C=C/c1ccccc1)=N\\NC(=O)c1cccnc1", "Potency": "inactive"}
{"smiles": "CC(=O)c1c(C)oc2ccc(N(C(C)=O)S(=O)(=O)c3ccc(Cl)c([N+](=O)[O-])c3)cc12", "Potency": "31.6 µM (active)"}
{"smiles": "Cc1ccc([N+](=O)[O-])cc1N/C=C1\\CCCCC1=O", "Potency": "inactive"}
{"smiles": "Cc1cc2nn(-c3ccc(Cl)cc3)nc2cc1N", "Potency": "inactive"}
{"smiles": "CCc1ccccc1S(=O)(=O)Cc1ccc(C(=O)NCCc2ccc(Cl)cc2)o1", "Potency": "25.1 µM (active)"}
{"smiles": "CC(C(=O)NC1CCCCC1)N(Cc1ccc(F)cc1)C(=O)c1snc(C(N)=O)c1N", "note": "(configuration not stated)", "Potency": "inactive"}
{"smiles": "CCc1cc2c(-c3ccccc3)cc(=O)oc2c2c1OCN(Cc1ccc(C)cc1)C2", "Potency": "inactive"}
{"smiles": "COc1ccc(C(=O)NNC(=O)CSc2nc3c(=O)n(C)c(=O)n(C)c3[nH]2)cc1", "Potency": "inactive"}
{"smiles": "O=S(=O)(NC1CCSc2ccccc21)c1ccc(Cl)nc1", "note": "(configuration not stated)", "Potency": "inactive"}
{"smiles": "CC(C)N1C/C(=C/c2ccsc2)C(=O)/C(=C/c2ccsc2)C1", "Potency": "39.8 µM (active)"}
{"smiles": "ClCc1nnc(-c2cc3c(s2)CCCC3)o1", "Potency": "39.8 µM (active)"}
{"smiles": "FC(F)(F)c1nnc(-c2ccccc2)nc1Sc1ccccc1", "Potency": "39.8 µM (active)"}
{"smiles": "CSCC(=O)Nc1cc(C)on1", "Potency": "inactive"}
{"smiles": "COc1c(OC)c2nc(O)cc3c4ccccc4n(c1=O)c23", "Potency": "inactive"}
{"smiles": "COc1ccc(-c2noc(CSc3nnc(Cc4ccccc4)n3-c3ccc(F)cc3)n2)cc1", "Potency": "39.8 µM (active)"}
{"smiles": "Nc1cccc2c1C(=O)N(C(=O)/C=C/c1ccc(F)cc1)C2=O", "Potency": "inactive"}
{"smiles": "C/C(=N\\NC(=O)C1CC1)c1ccc(OC(F)F)cc1", "Potency": "inactive"}
{"smiles": "COc1ccc(-n2c(N)c(C(=O)NCC3CCCO3)c3nc4ccccc4nc32)c(OC)c1", "note": "(configuration not stated)", "Potency": "inactive"}
{"smiles": "CC1(C)Cc2c(cnn2-c2cccc(F)c2)C(NC(=O)CSc2ccccn2)C1", "note": "(configuration not stated)", "Potency": "inactive"}
